Inconclusive results are not listed. A call without a number means that no potency is given here. Values without a mark were called inactive. The source made the active and inactive calls. Calls come from the whole dose curve; as a rule, active = well fitted curve in the direction sought with a large enough effect; inconclusive = small, poorly fitted or top-dose-only effect, or another doubt; inactive = no such curve, though single readings can be large; an effect the other way counts as inactive or inconclusive.
Legend:
[1] = Quantitative High-Throughput drug screen in 47 multiple myeloma cell lines against the NCATS MIPE library collection: KMS27_JCRB cell viability assay (AID 1918970); note: nearly all actives have a fitted effect of over 30% in size
Summary of the method: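 Luminescent ATP read-out (CellTiter-Glo, 5 min at room temperature) after 48 h compound exposure of 500 KMS27_JCRB cells per well; DMSO wells define full viability and media-only wells zero.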

[2] = Quantitative High-Throughput drug screen in 47 multiple myeloma cell lines against the NCATS MIPE library collection: NCIH929_DSMZ cell viability assay (AID 1918978); note: nearly all actives have a fitted effect of over 35% in size
Summary of the method: (§1)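 Viability after 48 h drug exposure was measured as ATP-dependent luminescence. Cells, 500 per well, sat at 37 °C under 5% CO2; DMSO wells set 100%, media-only wells 0%.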

[3] = Quantitative High-Throughput drug screen in 47 multiple myeloma cell lines against the NCATS MIPE library collection: MM1S_ATCC cell viability assay (AID 1918980); note: nearly all actives have a fitted effect of over 45% in size
Summary of the method: as §1

[4] = Quantitative High-Throughput drug screen in 47 multiple myeloma cell lines against the NCATS MIPE library collection: L363_DSMZ cell viability assay (AID 1918984); note: nearly all actives have a fitted effect of over 40% in size
Summary of the method: as §1

[5] = Quantitative High-Throughput drug screen in 47 multiple myeloma cell lines against the NCATS MIPE library collection: OCIMY7_PLB cell viability assay (AID 1918987); note: nearly all actives have a fitted effect of over 65% in size
Summary of the method: as §1

[6] = Quantitative High-Throughput drug screen in 47 multiple myeloma cell lines against the NCATS MIPE library collection: OPM1_PLB cell viability assay (AID 1918989); note: nearly all actives have a fitted effect of over 40% in size
Summary of the method: as §1

[7] = Quantitative High-Throughput drug screen in 47 multiple myeloma cell lines against the NCATS MIPE library collection: MOLP8_DSMZ cell viability assay (AID 1918977); note: nearly all actives have a fitted effect of over 45% in size
Summary of the method: as §1

[8] = Quantitative High-Throughput drug screen in 47 multiple myeloma cell lines against the NCATS MIPE library collection: OCIMY1_PLB cell viability assay (AID 1918979); note: nearly all actives have a fitted effect of over 35% in size
Summary of the method: as §1

[9] = Quantitative High-Throughput drug screen in 47 multiple myeloma cell lines against the NCATS MIPE library collection: MM1R_ATCC cell viability assay (AID 1918981); note: nearly all actives have a fitted effect of over 35% in size
Summary of the method: as §1

[10] = Quantitative High-Throughput drug screen in 47 multiple myeloma cell lines against the NCATS MIPE library collection: LP1_DSMZ cell viability assay (AID 1918982); note: nearly all actives have a fitted effect of over 35% in size
Summary of the method: as §1

[11] = Quantitative High-Throughput drug screen in 47 multiple myeloma cell lines against the NCATS MIPE library collection: KMS28PE_JCRB cell viability assay (AID 1918983); note: nearly all actives have a fitted effect of over 35% in size
Summary of the method: as §1

[12] = Quantitative High-Throughput drug screen in 47 multiple myeloma cell lines against the NCATS MIPE library collection: KMS34_JCRB cell viability assay (AID 1918985); note: nearly all actives have a fitted effect of over 40% in size
Summary of the method: as §1

[13] = Quantitative High-Throughput drug screen in 47 multiple myeloma cell lines against the NCATS MIPE library collection: KMS26_JCRB cell viability assay (AID 1918975); note: nearly all actives have a fitted effect of over 45% in size
Summary of the method: (§2)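 Inhibition of cell viability is measured here. Each line was plated at 500 cells per well, treated with MIPE 4.0 drugs, kept 48 hours at 37C, then assayed for ATP content by CellTiter-Glo luminescence.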

[14] = Quantitative High-Throughput drug screen in 47 multiple myeloma cell lines against the NCATS MIPE library collection: MMM1_PLB cell viability assay (AID 1918976); note: nearly all actives have a fitted effect of over 35% in size
Summary of the method: as §1

[15] = Quantitative High-Throughput drug screen in 47 multiple myeloma cell lines against the NCATS MIPE library collection: OCIMY5_PLB cell viability assay (AID 1918988); note: nearly all actives have a fitted effect of over 65% in size
Summary of the method: as §1

[16] = Quantitative High-Throughput drug screen in 47 multiple myeloma cell lines against the NCATS MIPE library collection: SKMM1_PLB cell viability assay (AID 1919863); conditions: SKMM1 myeloma viability, CellTiter-Glo ATP, 48 h; viability: stronger effect = lower value; note: nearly all actives have a fitted effect of over 35% in size
Summary of the method: as §1

[17] = Quantitative High-Throughput drug screen in 47 multiple myeloma cell lines against the NCATS MIPE library collection: KMS21BM_JCRB cell viability assay (AID 1918974); conditions: ATP luminescence, 48 h; viability: at 45.8 µM (top of the series) unless noted
Summary of the method: (§3)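 We plated 500 myeloma cells per well, pinned in MIPE 4.0 compounds, and incubated for 48 hours at 37C. ATP was then quantified with CellTiter-Glo, with DMSO and media-only wells defining 100% and 0%.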

[18] = Quantitative High-Throughput drug screen in 47 multiple myeloma cell lines against the NCATS MIPE library collection: KMS12BM_JCRB cell viability assay (AID 1918971); note: nearly all actives have a fitted effect of over 35% in size
Summary of the method: as §2

[19] = Quantitative High-Throughput drug screen in 47 multiple myeloma cell lines against the NCATS MIPE library collection: KMS12PE_JCRB cell viability assay (AID 1918972); note: nearly all actives have a fitted effect of over 30% in size
Summary of the method: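 qHTS of the MIPE 4.0 collection: 500 myeloma cells/well, 48 h drug exposure at 37C in 5% CO2, then CellTiter-Glo for 5 min at room temperature before luminescence reading.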

[20] = Quantitative High-Throughput drug screen in 47 multiple myeloma cell lines against the NCATS MIPE library collection: KMS20_JCRB cell viability assay (AID 1918973); note: nearly all actives have a fitted effect of over 45% in size
Summary of the method: as §3
Potency is the fitted concentration of half-maximal effect.

COc1cc2c(N3CCN(C(=O)Nc4ccc(OC(C)C)cc4)CC3)ncnc2cc1OCCCN1CCCCC1
Potency [1]: inactive
Potency [2]: 11.8 µM (active)
Potency [3]: 26.4 µM (active)
Potency [4]: inactive
Potency [5]: 16.6 µM (active)
Potency [6]: 9.35 µM (active)

C=C(c1ccc(C(=O)O)cc1)c1cc2c(cc1C)C(C)(C)CCC2(C)C
Potency [1]: 0.0418 µM (active)
Potency [7]: inactive
Potency [8]: inactive
Potency [9]: inactive
Potency [10]: inactive
Potency [11]: inactive
Potency [12]: inactive

Nc1cccc2c1CN(C1CCC(=O)NC1=O)C2=O (stereo unspecified)
Potency [1]: inactive
Potency [13]: 0.605 µM (active)
Potency [14]: 0.429 µM (active)
Potency [7]: inactive
Potency [11]: 0.171 µM (active)
Potency [12]: inactive
Potency [5]: 0.0382 µM (active)
Potency [15]: inactive
Potency [6]: inactive
viability [16]: 122%

CC(C)Oc1ccc2c(=O)c(-c3ccccc3)coc2c1
Potency [1]: inactive
viability [17]: 387% (active)
Potency [14]: 18.7 µM (active)
Potency [2]: inactive
Potency [9]: inactive
Potency [11]: 14.8 µM (active)
Potency [12]: inactive
Potency [6]: inactive
viability [16]: 100%

CC(C)(S)[C@@H](N)C(=O)O
Potency [1]: inactive
Potency [17]: inactive
Potency [13]: inactive
Potency [7]: inactive
Potency [2]: inactive
Potency [8]: inactive
Potency [11]: inactive
Potency [4]: inactive
Potency [5]: inactive
Potency [6]: inactive
viability [16]: 133%

Nc1ncn([C@H]2C[C@H](O)[C@@H](CO)O2)c(=O)n1
Potency [1]: inactive
Potency [13]: inactive
Potency [7]: inactive
Potency [8]: inactive
Potency [9]: inactive
Potency [10]: inactive
Potency [11]: inactive
Potency [4]: inactive
Potency [5]: 0.187 µM (active)
Potency [6]: 8.33 µM (active)
Potency [16]: 5.9 µM (active)

O=Nc1c(-c2c(O)[nH]c3cc(Br)ccc23)[nH]c2ccccc12
Potency [18]: 16.6 µM (active)
Potency [19]: 1.18 µM (active)
Potency [20]: 5.9 µM (active)
Potency [13]: 18.7 µM (active)
Potency [14]: 20.9 µM (active)
Potency [7]: 16.6 µM (active)
Potency [2]: 2.64 µM (active)
Potency [8]: 26.4 µM (active)
Potency [9]: 16.6 µM (active)
Potency [10]: 13.2 µM (active)
Potency [11]: 23.5 µM (active)
Potency [4]: 4.69 µM (active)
Potency [12]: 3.32 µM (active)
Potency [5]: 1.87 µM (active)
Potency [15]: 7.43 µM (active)
Potency [6]: 5.26 µM (active)
Potency [16]: 20.9 µM (active)

Cc1nccn1CC1CCc2c(c3ccccc3n2C)C1=O (stereo unspecified)
Potency [1]: inactive
Potency [2]: 26.4 µM (active)
Potency [9]: inactive
Potency [11]: 20.9 µM (active)
Potency [6]: 18.7 µM (active)
viability [16]: 99.5%

C[C@@H](c1ncncc1F)[C@](O)(Cn1cncn1)c1ccc(F)cc1F
Potency [1]: inactive
Potency [13]: inactive
Potency [7]: inactive
Potency [8]: inactive
Potency [9]: inactive
Potency [11]: inactive
Potency [12]: inactive
Potency [15]: inactive

O=C1c2ccccc2-c2n[nH]c3cccc1c23
Potency [1]: 2.96 µM (active)
Potency [8]: inactive
Potency [11]: inactive
Potency [6]: inactive

COc1cc2c(cc1OC)C1CC(=O)C(CC(C)C)CN1CC2 (stereo unspecified)
Potency [1]: inactive
Potency [20]: inactive
Potency [17]: 20.9 µM (active)
Potency [13]: inactive
Potency [14]: 20.9 µM (active)
Potency [2]: inactive
Potency [8]: inactive
Potency [9]: inactive
Potency [10]: inactive
Potency [11]: inactive
Potency [6]: inactive

CCCCC(CC)COC(=O)C(C#N)=C(c1ccccc1)c1ccccc1 (stereo unspecified)
Potency [19]: inactive
Potency [13]: inactive
Potency [7]: inactive
Potency [2]: inactive
Potency [8]: inactive
Potency [9]: inactive
Potency [11]: inactive
Potency [12]: inactive
Potency [5]: inactive
Potency [6]: inactive
viability [16]: 130%

Nc1cc(C(Cl)=C(Cl)Cl)c(S(N)(=O)=O)cc1S(N)(=O)=O
Potency [19]: inactive
Potency [13]: inactive
Potency [7]: inactive
Potency [2]: inactive
Potency [8]: inactive
Potency [3]: 0.059 µM (active)
Potency [9]: inactive
Potency [10]: inactive
Potency [11]: inactive
Potency [12]: inactive
Potency [5]: 11.8 µM (active)
Potency [6]: inactive

Cc1cccc(CN2CCN(C(c3ccccc3)c3ccc(Cl)cc3)CC2)c1 (stereo unspecified)
Potency [18]: 26.4 µM (active)
Potency [14]: 20.9 µM (active)
Potency [5]: 9.35 µM (active)
Potency [15]: 20.9 µM (active)
Potency [6]: 20.9 µM (active)

Cc1cccc(-c2[nH]ncc2-c2ccc3ncccc3n2)n1
Potency [19]: inactive
Potency [14]: inactive
Potency [2]: inactive
Potency [8]: inactive
Potency [11]: inactive
Potency [4]: inactive
Potency [12]: inactive
viability [16]: 121%

— PubChem BioAssay (NCATS)
